In PubChem BioAssay (NCATS):
Inconclusive results are not listed. Activity calls are given as the source filed them. Unless noted, the call rests on the fitted dose curve; in most records, active means well fitted inhibition curve with a large enough effect; inconclusive means small, poorly fitted or top-dose-only effect; inactive means flat fitted curve, though single readings scatter.

Assays:
[1] = qHTS for identification of novel therapeutic agents for treatment of microphthalmiaassociated transcription factor (MiT) renal cell carcinoma (RCC) (AID 1963991); settings: CellTiter-Glo, 48 h, stronger effect = lower value
Procedure, shortened: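 Three TFE3-fusion RCC lines (UOK109, UOK124, UOK145), 500 cells/well in complete medium, were treated with MIPE 4.0 compounds for 48 hours at 37 C. Viability was by CellTiter-Glo luminescence, normalized to DMSO (100%) and empty wells (0%); curves fitted over 11 concentrations.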

[2] = qHTS drug screen for cell cycle checkpoint inhibitors in PARPi-resistant BRCA-mutant ovarian cancer cell lines. (AID 1963452; calls by dose curve); settings: PEO1/OlaR viability, CellTiter-Glo luminescence, 96 h, stronger effect = lower value
Procedure, shortened: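 PEO1, PEO4 and PEO1/OlaR ovarian cancer cells, 600 per well, exposed 96 h at 37C to a dilution series. Viability read by CellTiter-Glo luminescence, normalized to DMSO and empty wells; activity summarized as Z-AUC.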

[3] = qHTS profiling for inhibitors of Plasmodium falciparum proliferation (AID 504749); further: nearly all actives have a fitted effect of over 60% in size; further: potency means the concentration at half of the fitted maximal effect;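 on activity, negative = inhibition: 0% = DMSO vehicle and full inhibition = artemisinin control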; settings: P. falciparum in erythrocytes, SYBR Green DNA, 72 h
Procedure, shortened: (§1)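 SYBR Green fluorescence of parasite DNA, read after lysis and overnight dark incubation, measured growth over 72 h in erythrocyte culture at 0.3% parasitemia and 2.5% hematocrit. Data normalised to DMSO and 0.29 uM artemisinin, with plate-drift correction.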

[4] = test system: 3D7; experiment: as above; settings: P. falciparum in erythrocytes, SYBR Green DNA, 72 h; series mostly up to 28.7 µM
Procedure, shortened: as §1

[5] = test system: AA1029; experiment: as above; settings: P. falciparum in erythrocytes, SYBR Green DNA, 72 h; series mostly up to 28.7 µM
Procedure, shortened: as §1

[6] = test system: AS120; experiment: as above; settings: P. falciparum in erythrocytes, SYBR Green DNA, 72 h; series mostly up to 28.7 µM
Procedure, shortened: as §1

[7] = test system: ATS189; experiment: as above; settings: P. falciparum in erythrocytes, SYBR Green DNA, 72 h; series mostly up to 28.7 µM
Procedure, shortened: as §1

[8] = test system: ATS95; experiment: as above; settings: P. falciparum in erythrocytes, SYBR Green DNA, 72 h; series mostly up to 28.7 µM
Procedure, shortened: as §1

[9] = test system: C2A; experiment: as above; settings: P. falciparum in erythrocytes, SYBR Green DNA, 72 h; series mostly up to 28.7 µM
Procedure, shortened: as §1

[10] = test system: CP185; experiment: as above; settings: P. falciparum in erythrocytes, SYBR Green DNA, 72 h; series mostly up to 28.7 µM
Procedure, shortened: as §1

[11] = test system: CP191; experiment: as above; settings: P. falciparum in erythrocytes, SYBR Green DNA, 72 h; series mostly up to 28.7 µM
Procedure, shortened: as §1

[12] = test system: CP192; experiment: as above; settings: P. falciparum in erythrocytes, SYBR Green DNA, 72 h; series mostly up to 28.7 µM
Procedure, shortened: as §1

[13] = test system: CP194; experiment: as above; settings: P. falciparum in erythrocytes, SYBR Green DNA, 72 h; series mostly up to 28.7 µM
Procedure, shortened: as §1

[14] = test system: CP201; experiment: as above; settings: P. falciparum in erythrocytes, SYBR Green DNA, 72 h; series mostly up to 28.7 µM
Procedure, shortened: as §1

[15] = test system: CP203; experiment: as above; settings: P. falciparum in erythrocytes, SYBR Green DNA, 72 h; series mostly up to 28.7 µM
Procedure, shortened: as §1

[16] = test system: CP211; experiment: as above; settings: P. falciparum in erythrocytes, SYBR Green DNA, 72 h; series mostly up to 28.7 µM
Procedure, shortened: as §1

[17] = test system: CP215; experiment: as above; settings: P. falciparum in erythrocytes, SYBR Green DNA, 72 h; series mostly up to 28.7 µM
Procedure, shortened: as §1

[18] = test system: CP217; experiment: as above; settings: P. falciparum in erythrocytes, SYBR Green DNA, 72 h; series mostly up to 28.7 µM
Procedure, shortened: as §1

[19] = test system: CP237; experiment: as above; settings: P. falciparum in erythrocytes, SYBR Green DNA, 72 h; series mostly up to 28.7 µM
Procedure, shortened: as §1

[20] = test system: 7G8; experiment: as above; settings: P. falciparum in erythrocytes, SYBR Green DNA, 72 h; series mostly up to 28.7 µM
Procedure, shortened: as §1

[21] = TFE3-RCC UOK109 viability, measured here: UOK109 Z-AUC
[22] = TFE3-RCC viability, measured here: UOK124 Z-AUC
[23] = TFE3-RCC viability, measured here: UOK145 Z-AUC
[24] = measured here: PEO1 parental Z-AUC
[25] = at 28.7 µM (top of the series), parasite line B
[26] = at 28.7 µM (top of the series), parasite line A
[27] = at 12.8 µM (top of the series), parasite line A
[28] = at 12.8 µM (top of the series), parasite line B

CCN1CCCC1CNC(=O)c1cc(S(N)(=O)=O)ccc1OC (centres undefined)
0.447: z-score [1, 21]
0.683: z-score [1, 22]
0.799: z-score [1, 23]

CC(C)Cn1cnc2c(N)nc3ccccc3c21
-0.536: Z-AUC [2, 24]
inactive: Z-AUC [2] -0.974 | activity, negative = inhibition [3, 25] -10.9% | Potency [4] | Potency [5] | Potency [6] | Potency [7] | Potency [8] | Potency [9] | Potency [10] | Potency [11] | Potency [12] | Potency [13] | Potency [14] | Potency [15] | Potency [16] | Potency [17] | Potency [18] | Potency [19]
-1.36: Z-AUC ([2]; measured here: PEO4 Z-AUC)

CCCCCCNC(=O)n1cc(F)c(=O)[nH]c1=O
active: Potency [4] 4.47 µM | Potency [20] 5.01 µM | Potency [9] 12.6 µM | Potency [16] 16.9 µM
0.733: Z-AUC ([2]; measured here: PEO4 Z-AUC)
inactive: Z-AUC [2] 1.08
0.601: Z-AUC [2, 24]

COc1ccc2c(c1)c(CC(=O)OCC(=O)O)c(C)n2C(=O)c1ccc(Cl)cc1
1.19: z-score [1, 22]
0.507: z-score [1, 23]
1.12: z-score [1, 21]

CCN(CC)CC#CCOC(=O)C(O)(c1ccccc1)C1CCCCC1 (centres undefined)
0.714: z-score [1, 21]
0.607: z-score [1, 23]
0.353: z-score [1, 22]

Cc1ccnc2c1NC(=O)c1cccnc1N2C1CC1
inactive: activity, negative = inhibition [3, 26] 0.983% | activity, negative = inhibition [3, 25] -17.2% | Potency [4] | Potency [5] | Potency [6] | Potency [7] | Potency [8] | Potency [9] | Potency [10] | Potency [11] | Potency [12] | Potency [13] | Potency [14] | Potency [15] | Potency [16] | Potency [17] | Potency [18] | Potency [19]

CN1CCN(c2c(F)cc3c(=O)c(C(=O)O)cn4c3c2OCN4C)CC1
inactive: activity, negative = inhibition [3, 26] 4.43% | activity, negative = inhibition [3, 25] 17.6% | Potency [4] | Potency [20] | Potency [5] | Potency [6] | Potency [7] | Potency [8] | Potency [9] | Potency [10] | Potency [11] | Potency [12] | Potency [13] | Potency [14] | Potency [15] | Potency [16] | Potency [17] | Potency [18] | Potency [19]

Cc1noc(NS(=O)(=O)c2ccc(N)cc2)c1C
inactive: activity, negative = inhibition [3, 26] 13.7% | activity, negative = inhibition [3, 25] 4.61% | Potency [4] | Potency [20] | Potency [5] | Potency [6] | Potency [7] | Potency [8] | Potency [9] | Potency [10] | Potency [11] | Potency [12] | Potency [13] | Potency [14] | Potency [15] | Potency [16] | Potency [17] | Potency [18] | Potency [19]

CCOC(=O)[C@H](CCc1ccccc1)N[C@H]1CS[C@H](c2cccs2)CN(CC(=O)O)C1=O
-0.726: Z-AUC ([2]; measured here: PEO4 Z-AUC)
inactive: Z-AUC [2] -0.655 | activity, negative = inhibition [3, 26] -33.7% | Potency [4] | Potency [5] | Potency [7] | Potency [8] | Potency [9] | Potency [10] | Potency [11] | Potency [12] | Potency [13] | Potency [14] | Potency [15] | Potency [16] | Potency [17] | Potency [19]
-0.787: Z-AUC [2, 24]

NC(=O)N1c2ccccc2CC(=O)c2ccccc21
-0.025: z-score [1, 23]
inactive: activity, negative = inhibition [3, 26] -5.05% | activity, negative = inhibition [3, 25] -8.83% | Potency [4] | Potency [20] | Potency [5] | Potency [6] | Potency [7] | Potency [8] | Potency [9] | Potency [10] | Potency [11] | Potency [12] | Potency [13] | Potency [14] | Potency [15] | Potency [16] | Potency [18] | Potency [19]
0.211: z-score [1, 21]
0.361: z-score [1, 22]

COc1ccc(C(=O)CC(=O)c2ccc(C(C)(C)C)cc2)cc1
0.772: Z-AUC [2, 24]
inactive: Z-AUC [2] 1.49 | activity, negative = inhibition [3, 26] 0.965% | Potency [4] | Potency [5] | Potency [6] | Potency [7] | Potency [8] | Potency [9] | Potency [10] | Potency [11] | Potency [12] | Potency [13] | Potency [14] | Potency [15] | Potency [16] | Potency [18]
1.06: Z-AUC ([2]; measured here: PEO4 Z-AUC)

CCn1cc(C(=O)O)c(=O)c2cc(F)c(N3CCNCC3)nc21
-0.25: z-score [1, 22]
inactive: activity, negative = inhibition [3, 27] -33.7% | activity, negative = inhibition [3, 28] -38.9% | Potency [4] | Potency [7] | Potency [8] | Potency [9] | Potency [10] | Potency [11] | Potency [12] | Potency [13] | Potency [14] | Potency [15] | Potency [16] | Potency [17] | Potency [18]
0.63: z-score [1, 21] | z-score [1, 23]

CC1CC2C3CCC4=CC(=O)C=C[C@]4(C)[C@@]3(F)[C@@H](O)C[C@]2(C)[C@@]1(O)C(=O)CO (some centres undefined)
0.693: z-score [1, 22]
0.527: z-score [1, 23]
0.936: z-score [1, 21]

CNCC[C@H](Oc1cccc2ccccc12)c1cccs1
active: Potency [20] 2.24 µM | Potency [5] 7.08 µM | Potency [6] 11.2 µM | Potency [8] 7.94 µM | Potency [11] 11.2 µM | Potency [19] 10 µM
inactive: Potency [14] | Potency [16]

COc1cccc(N(C)C(=S)Oc2ccc3c(c2)CCCC3)n1
inactive: activity, negative = inhibition [3, 26] -29.5% | activity, negative = inhibition [3, 25] -22.3% | Potency [5] | Potency [7] | Potency [8] | Potency [9] | Potency [10] | Potency [12] | Potency [16] | Potency [18] | Potency [19]
0.578: z-score [1, 22]
0.559: z-score [1, 21]
1.67: z-score [1, 23]

CN1CCN(c2c(F)cc3c(=O)c(C(=O)O)cn(CCF)c3c2F)CC1
inactive: activity, negative = inhibition [3, 26] 1.69% | activity, negative = inhibition [3, 25] 7.79% | Potency [4] | Potency [20] | Potency [5] | Potency [6] | Potency [7] | Potency [8] | Potency [9] | Potency [10] | Potency [11] | Potency [12] | Potency [13] | Potency [14] | Potency [15] | Potency [16] | Potency [17] | Potency [18] | Potency [19]
1.29: z-score [1, 21]
0.785: z-score [1, 23]
-0.24: z-score [1, 22]

Nc1ccc(S(=O)(=O)Nc2ccccn2)cc1
1.57: z-score [1, 21]
0.543: z-score [1, 22]
0.723: z-score [1, 23]
inactive: activity, negative = inhibition [3, 27] -13.7% | activity, negative = inhibition [3, 28] -1.88% | Potency [4] | Potency [20] | Potency [5] | Potency [6] | Potency [7] | Potency [9] | Potency [10] | Potency [11] | Potency [12] | Potency [13] | Potency [14] | Potency [15] | Potency [16] | Potency [17] | Potency [18] | Potency [19]

CN1CCCC(n2nc(Cc3ccc(Cl)cc3)c3ccccc3c2=O)CC1 (centres undefined)
active: Potency [20] 12.6 µM
inactive: activity, negative = inhibition [3, 26] -9.96% | activity, negative = inhibition [3, 25] -11.1% | Potency [4] | Potency [10] | Potency [12] | Potency [13] | Potency [16]

CC(C)OC(=O)OCOP(=O)(CO[C@H](C)Cn1cnc2c(N)ncnc21)OCOC(=O)OC(C)C
0.601: z-score [1, 23]
0.776: z-score [1, 22]
0.412: z-score [1, 21]

CN(C)CCc1c[nH]c2ccc(C[C@H]3COC(=O)N3)cc12
0.58: z-score [1, 23]
0.402: z-score [1, 21]
-0.14: z-score [1, 22]
